# Results with a measured potency or affinity are listed apart. Unmarked numbers belong to inactive results. Activity calls are given as the source filed them.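 The calls were made as follows: active = absorbance falls by 30% or more versus neutral controls, with a potency fitted within twice the top valid dose; inconclusive = no clear call, values can overlap the other calls; inactive = change opposite to expected direction, plus the rest.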
# Target: Protein disulfide-isomerase (Homo sapiens) (UniProt P07237)
# Sequence (P07237 whole entry, looked up): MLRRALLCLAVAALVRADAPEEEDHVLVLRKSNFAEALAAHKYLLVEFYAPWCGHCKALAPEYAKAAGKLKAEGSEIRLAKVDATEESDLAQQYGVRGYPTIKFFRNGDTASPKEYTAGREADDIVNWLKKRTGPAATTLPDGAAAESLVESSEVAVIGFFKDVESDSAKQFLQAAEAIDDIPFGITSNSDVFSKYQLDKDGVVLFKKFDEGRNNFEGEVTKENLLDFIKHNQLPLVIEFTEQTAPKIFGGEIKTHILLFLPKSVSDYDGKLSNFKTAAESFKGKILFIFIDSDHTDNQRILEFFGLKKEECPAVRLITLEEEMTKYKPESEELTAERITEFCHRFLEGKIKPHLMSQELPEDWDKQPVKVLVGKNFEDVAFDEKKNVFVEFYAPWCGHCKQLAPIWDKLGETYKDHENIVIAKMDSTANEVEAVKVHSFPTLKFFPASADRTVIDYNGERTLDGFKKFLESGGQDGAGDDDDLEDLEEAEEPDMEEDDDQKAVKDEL
# Assay: PDI inhibitors, insulin aggregation turbidity, dose response, biochemical, absorbance, cherry-picked samples (AID 602350);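 also: 0% = neutral controls and -100% = rutin hydrate positive control wells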
SMILES,outcome,"activity change, negative = inhibition"
Cc1cccc(C)c1NC(=O)CN1CCNCC1,inactive,
COc1ccc(/C=C2\Sc3ccc(C(=O)NCCCN4CCCC4)cc3N(C)C2=O)cc1OC,inactive,
CN(CCC(=O)Nc1ccc(Br)cc1)Cc1ccccc1,inactive,
C[C@@H]1CN([C@@H](C)CO)C(=O)c2cc(NC(=O)Cc3cn(C)c4ccccc34)ccc2O[C@@H]1CN(C)S(=O)(=O)c1ccc(F)cc1,inactive,
COc1ccccc1NS(=O)(=O)c1cccc(C(=O)NCC2(N3CCCCC3)CCCCC2)c1,inactive,
CC(C)C[C@@H](CN1CCC[C@@H]1CN1C(=O)C(=O)NC[C@@H]1Cc1ccccc1)N1C[C@H](Cc2ccc(O)cc2)N(CCc2ccccc2)C(=O)C1=O,inactive,
O=C(CNC(=O)c1n[nH]c2ccccc12)Nc1cc(Cl)ccc1Cl,inactive,
O=C(COC(=O)c1ccccc1NC(=O)c1ccco1)NCCC1=CCCCC1,inactive,
O=C(CCc1ccc(O)cc1)NN=Cc1cc(Br)ccc1O,inactive,
COc1ccc(/C=C/C(=O)c2cc(F)ccc2OC(=O)c2ccccc2OC)cc1OC,inactive,
O=C(c1ccc(NS(=O)(=O)c2ccccc2)cc1)N1CCOCC1,inactive,
O=C(NCc1ccccc1)c1cc(C2CCCN(C(=O)C3CCCCC3)C2)on1 (stereo unspecified),inactive,
Cc1noc(C)c1-c1ccc(C(=O)NCc2ccc(Cl)cc2)c2occc12,inactive,
CC(NC(=O)COC(=O)Cc1ccccc1[N+](=O)[O-])c1ccccc1 (stereo unspecified),inactive,
CN(C1=NC(=O)C(CC(=O)Nc2ccc(Br)cc2)S1)c1ccc(O)cc1 (stereo unspecified),inactive,
CCCNC(=O)c1cccc(COc2ccccc2OC)c1,inactive,
CN(C)CCCN(C(=O)c1ccc(S(=O)(=O)N2CCCc3ccccc32)cc1)c1nc2ccc(F)cc2s1,inactive,
CC(OC(=O)c1cccc(S(=O)(=O)N(C)C)c1)C(=O)NCC(=O)Nc1ccc(F)c(F)c1F (stereo unspecified),inactive,
O=C(/C=C/c1c(F)cccc1Cl)c1ccc(O)cc1,inactive,
CCOC(=O)C1(CCOc2ccccc2)CCN(Cc2cccc(F)c2)CC1,inactive,
COCc1[nH][nH]c(=O)c1C=Nc1ccc(F)cc1F,inactive,
C[C@@H]1CN([C@@H](C)CO)C(=O)Cc2cc(NC(=O)Nc3ccccc3)ccc2O[C@@H]1CN(C)Cc1ccccc1,inactive,
NC(=O)c1ccc(NC(=O)COC(=O)c2ccc(Br)c(S(=O)(=O)N3CCOCC3)c2)cc1,inactive,

SMILES,outcome,"activity change, negative = inhibition"
CCOc1ccc(NC(=O)CCc2nnc3ccc(N4CCN(C)CC4)nn23)cc1,inactive,
CN(C)c1ccc(NC(=O)CN2C(=O)CC(c3ccccc3)=Nc3ccccc32)cc1,inactive,
O=C1N[C@@H](Cc2c[nH]c3ccccc23)COC(=O)[C@@H](Cc2ccc(F)cc2)C/C=C\C[C@H]1CC(=O)N(CCO)Cc1ccccc1,inactive,
COc1ccc(Cl)cc1NC(=O)COC(=O)C1CC1,inactive,
O=C(CSc1n[nH]c(-c2ccccc2)n1)Nc1ccccc1O,inactive,
NC(=O)c1nsc(C(=O)N(CC(=O)NCc2ccc(F)cc2)Cc2ccco2)c1N,inactive,
COc1ccc(OC)c(CN2CCN(Cc3cc(=O)oc4cc(O)ccc34)CC2)c1,inactive,
O=C(N/N=C/c1cccc([N+](=O)[O-])c1)c1cnccn1,inactive,
C=CC[C@H](CC(=O)N(CCO)Cc1ccccc1)C(=O)N[C@H](COC(=O)[C@@H](CC=C)Cc1ccc(F)cc1)Cc1c[nH]c2ccccc12,inactive,
CC1CC(C)CN(C(=O)COC(=O)c2ccc[nH]c2=O)C1 (stereo unspecified),inactive,
COc1ccc(C2c3ccc(O)cc3Oc3ncn(CCCO)c(=N)c32)cc1 (stereo unspecified),inactive,
C=CCNc1ncnc2c1ncn2[C@H]1CN(Cc2cccc3ccccc23)C[C@@H](CO)O1,inactive,
C[C@H](CO)N1C[C@H](C)[C@@H](CN(C)S(=O)(=O)c2ccc(F)cc2)Oc2ccc(NC(=O)Cc3ccccc3)cc2C1=O,inactive,
Cc1noc(C)c1S(=O)(=O)Nc1ccc2c(c1)CC(=O)N([C@H](C)CO)C[C@@H](C)[C@@H](CN(C)S(=O)(=O)c1ccc(F)cc1)O2,inactive,
O=C(CCN1C(=O)C2C3C=CC(C4CC34)C2C1=O)Oc1ccccc1 (stereo unspecified),inactive,
Cc1ccc(CN(c2ccc(C(=O)NCc3ccccn3)cc2)S(C)(=O)=O)cc1,inactive,
CCOc1ncccc1C(=O)OCC(=O)Nc1ccc(C(C)C)cc1,inactive,
Cc1noc(C)c1S(=O)(=O)Nc1ccc2c(c1)CC(=O)N([C@@H](C)CO)C[C@H](C)[C@@H](CN(C)S(=O)(=O)c1ccc(F)cc1)O2,inactive,
COc1ccc(CN(C)C[C@@H]2Oc3c(NS(C)(=O)=O)cccc3C(=O)N([C@H](C)CO)C[C@H]2C)cc1,inactive,
COc1ccc(CCNC(=O)c2cc(S(=O)(=O)N(C)C)ccc2N2CCCC2)cc1,inactive,
COc1ccc(OC)c2[nH]c(=O)c(CCNC(=O)C(=O)c3c(C)[nH]c4ccccc34)cc12,inactive,
O=C1NC[C@H](Cc2ccccc2)N(C[C@H]2CCCN2C[C@H](Cc2ccccc2)N2C[C@H](Cc3ccc(O)cc3)N(CC3CCCCCC3)C(=O)C2=O)C1=O,inactive,
O=C(NN1CC(C(=O)OCc2ccccc2F)CC1=O)c1ccccc1 (stereo unspecified),inactive,

SMILES,outcome,"activity change, negative = inhibition"
O=C(Nc1oc2ccccc2c(=O)c1-c1ccc(Cl)cc1)c1ccco1,inactive,
CC(=O)Oc1ccc(C2OC(=O)c3ccccc3N2C(C)=O)cc1 (stereo unspecified),inactive,
CCOc1ccc2[nH]c(=O)c(CN(CCO)C(=O)CC)cc2c1,inactive,
Cc1ccc(-n2ncc3c(=O)[nH]c(SCC(=O)N4CCCc5ccccc54)nc32)cc1,inactive,
CC(C)c1ccc(Nc2nc(CC(=O)O)cs2)cc1,inactive,
COc1cccc(/C=N/NC(=O)CNC(=O)C(c2ccccc2)c2ccccc2)c1O,inactive,
C[C@@H](C(=O)NCc1ccccc1)N1C(=O)C2CC=CCC2C1=O (stereo partly specified),inactive,
Cc1noc(C)c1S(=O)(=O)Nc1ccc2c(c1)CC(=O)N([C@H](C)CO)C[C@@H](C)[C@H](CN(C)S(=O)(=O)c1ccc(F)cc1)O2,inactive,
COC(=O)c1ccc(COC(=O)CSCC(=O)Nc2ccc(C)cc2C)cc1,inactive,
O=C(Nc1ccccc1)c1cc(C2CCCCN2C(=O)c2ccccc2)on1 (stereo unspecified),inactive,
CC(=O)N1CCC(C(=O)NCCOc2cccc(C)c2)CC1,inactive,
CCOC(=O)c1ccc(NC(=O)C2(c3ccc(Cl)cc3)CCCC2)cc1,inactive,
CN1CCN(Cc2nc3ccccc3c(=O)n2Cc2nc(-c3ccc4ccccc4c3)cs2)CC1,inactive,
CCOC(=O)c1oc2cccc(O)c2c1CN(Cc1ccccc1)C(C)=O,inactive,
Cc1ccc(NC(=O)NC(=O)CN2CCC(C(N)=O)CC2)c(C)c1,inactive,
COCC(=O)N(C)C1(c2nnnn2CCOC(=O)Nc2ccc(Cl)cc2)CCCCC1,inactive,
Cc1cc(C)c(C)c(S(=O)(=O)N2CCC(C(=O)N(C)Cc3nc4ccccc4c(=O)[nH]3)CC2)c1C,inactive,
CCCNC(=O)Cn1c(-c2ccc(F)cc2)cc(C(=O)OCC)c1C,inactive,
CCOc1ccc(CCN2C(=O)C(=O)N([C@@H](CC(C)C)CN3CCC[C@@H]3CN3C(=O)C(=O)NC[C@@H]3Cc3ccccc3)C[C@@H]2Cc2ccc(O)cc2)cc1,inactive,
COc1ccc(S(=O)(=O)NCC(c2ccc(F)cc2)N2CCOCC2)cc1Br (stereo unspecified),inactive,
O=S(=O)(c1cc(F)ccc1F)N1CCN(c2ncccn2)CC1,inactive,
CCOC(=O)C1(Cc2ccc(O)cc2)NC(c2ccccc2F)C2C(=O)N(C)C(=O)C21 (stereo unspecified),inactive,
CCOC(=O)C1=C(c2ccccc2)N=c2s/c(=C\c3cccc(O)c3)c(=O)n2C1c1cccs1 (stereo unspecified),inactive,

SMILES,outcome,"activity change, negative = inhibition"
Cc1sc(NC(=O)CCl)c(C(=O)c2ccccc2)c1C,inactive,
CCOC(=O)c1c(CN2CCOCC2)n(-c2ccccc2)c2cc(Br)c(OC)cc12,inactive,
O=C(NCCc1c[nH]c2ccccc12)/C(=C\c1cccnc1)NC(=O)c1ccccc1Br,inactive,
Cc1ccc(S(=O)(=O)N2CCC(C(=O)Nc3ccc(S(=O)(=O)N4CCCC4)cc3)CC2)cc1,inactive,
COc1ccc(C[C@@H]2OC3(C=CC(=O)C=C3)O[C@H]2Cc2ccc(OC)cc2)cc1,,-2.56% [at 2.1 µM]
CCCCn1c(N)c(N(CC(C)C)C(=O)c2cc(-c3ccncc3)nc3ccccc23)c(=O)[nH]c1=O,inactive,
CCOC(=O)c1c(CN2CCN(C)CC2)n(C)c2cc(Br)c(OC)cc12,inactive,
N#Cc1c(NCCCO)nc(-c2ccco2)c2c1CCCC2,inactive,
O=C(O)c1ccccc1Cc1ccc(F)c2ccccc12,inactive,
CCOC(=O)c1c(CN2CCN(C)CC2)n(-c2ccccc2)c2cc(Br)c(O)cc12,inactive,
FC(F)(F)c1cccc(NC(=S)NCc2ccccn2)c1,inactive,
Cc1[nH][nH]c(=O)c1C(c1c(C)[nH][nH]c1=O)c1cn(Cc2ccccc2Cl)c2ccccc12,inactive,
Cc1ccc2c(c1)Oc1ccc(NC(=O)CCl)cc1C(=O)N2,inactive,
Cn1cc(Cl)c(C(=O)OCC(=O)Nc2ccccc2)n1,inactive,
CCC1Nc2ncnc(N3CCCCC3)c2N(Cc2ccc(C)cc2)C1=O (stereo unspecified),inactive,
Cc1[nH]c2ccc(C(=O)NC3CCCC3)cc2c1C,inactive,
C[C@@H](CN1C2=NC[C@H](Cc3ccc(O)cc3)N2C[C@H]1Cc1ccc(O)cc1)NC(=O)CCC1CCCCC1,inactive,
CC1(C(=O)NS(=O)(=O)c2ccccc2Cl)CCN1C(=O)c1ccccc1CCc1ccccc1 (stereo unspecified),inactive,
CCOC(=O)c1cc(S(=O)(=O)N2CCN(C(=O)OCC)CC2)cn1C,inactive,
OCCC1CN(Cc2cccn2-c2ccccn2)CCN1C1CCCCC1 (stereo unspecified),inactive,
CCOc1ccc(NC(=O)CN(C)C(=O)c2cc(C)nc3ccccc23)cc1OCC,inactive,
CC(C)Oc1cccc(C(=O)NC(=S)Nc2cccc(NC(=O)c3ccccc3Cl)c2)c1,inactive,

# From PubChem BioAssay AID602350 (Broad Institute, 2012)
